According to PubChem BioAssay (NCI):
About 83,000 compounds went through this panel and 20% of them were active in at least one assay; those are over-represented in the sample as a whole.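 Values shown are percent growth following 48 h exposure of cells in 96-well plates to a single concentration of compound; below 10 was considered active.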 Values without a mark were called inactive. Activity calls are given as the source filed them.

Key:
Test in all cases: NCI-60 one-dose screen, 48 h (100 = growth as untreated, 0 = no growth, -100 = all killed)
Conditions in all cases: 10 µM unless noted
[1] = system: NCI-H23 lung
[2] = system: NCI-H226 lung
[3] = system: NCI-H322M lung
[4] = system: HOP-62 NSCLC
[5] = system: NCI-H460 lung
[6] = system: HOP-92 NSCLC
[7] = system: NCI-H522 lung
[8] = system: A549/ATCC NSCLC
[9] = system: 786-0 renal
[10] = system: COLO 205 colon

Row | SMILES | growth [1] | growth [2] | growth [3] | growth [4] | growth [5] | growth [6] | growth [7] | growth [8] | growth [9] | growth [10]
1 | NN1C(=O)CSC1=S | 97.5% | 100% | 98.9% | 81.7% | 105% | 102% | 73.3% | 65.5% | 99.2% | 107%
2 | CCN1CCN(c2cc(C)nc(N(CCCNc3ccnc4cc(Cl)ccc34)Cc3ccc4c(c3)OCO4)n2)CC1 | 36.8% | 50.7% | 5.48% (active) | -38.8% (active) | 7.01% (active) | -24.9% (active) | -24.5% (active) | 11.5% | -80.2% (active) | -82.6% (active)
3 | C=CCCCOC1[C@H](OCc2ccccc2)C(OCc2ccccc2)C(OC)O[C@@H]1CNC(=O)c1cccc(I)c1 (stereo not given in full) | 44.2% | 66.5% | 70.3% | 77.7% | -7.83% (active) | 67.2% | 42.1% | 27.2% | 39.5% | 36.9%
4 | CCCCCCCC(=O)SCC/C=C/[C@@H]1CC(=O)NCc2cccc(n2)C2=N[C@@](C)(CS2)C(=O)N[C@@H](C(C)C)C(=O)O1 | 2.23% (active) | -9.02% (active) | -5.77% (active) | -22.2% (active) | 5.88% (active) | -5.42% (active) | -12.7% (active) | 0.749% (active) | 10.8% | -61.8% (active)
5 | CC(=O)Nc1cccc(-n2c(=O)n(C3CC3)c(=O)c3c(Nc4ccc(I)cc4F)n(C)c(=O)c(C)c32)c1 | 17.1% | 49.5% | 10.9% | 19.5% | 56.1% | -27% (active) | 34.6% | 28.4% | 56.2% | -12.9% (active)
6 | COc1cc2c(cc1OCCCCCCN1CCN(c3ncnc4ccccc34)CC1)N=CC1CCCN1C2=O (stereo not given) | -26.1% (active) | -54.9% (active) | -2.96% (active) | -25.9% (active) | 3.48% (active) | -21.7% (active) | -55.2% (active) | 1.08% (active) | -10.3% (active) | -57.1% (active)
7 | CCn1cc(-c2ccnc3[nH]c(-c4cccc(CN(C)C)c4)cc23)c(-c2ccc(NC(=O)N(C)C)cc2)n1 | 17.6% | 32.3% | 38.7% | 15% | 9.19% (active) | -13.3% (active) | 6.18% (active) | 14.9% | 35.1% | -26.9% (active)
8 | C[N+](C)(CCOC(c1ccccc1)c1ccccc1)CC(=O)OCc1ccccc1 | 101% | 91.8% | 90.6% | 97.8% | 110% | 106% | 93.8% | 102% | 105% | 103%
9 | Nc1c2c(c(O)c3c1=C(CO)C=N3)=NCCS2=O (stereo not given) | -33.4% (active) | -52.2% (active) | -95.1% (active) | -52.7% (active) | -61.7% (active) | -54.3% (active) | -46.9% (active) | -42.4% (active) | 36.1% | -75.1% (active)
10 | COCC(=O)NC/C=C/c1ccc2ncnc(Nc3ccc(Oc4ccc(C)nc4)c(C)c3)c2c1 | 39.3% | 53.5% | 10.8% | 58.8% | 50.7% | 23.8% | 14.8% | 46% | 55% | 9.48% (active)
11 | C=C1C(=O)O[C@H]2[C@H]1CC/C(Cn1cc(-c3cc(C)c(C)cc3C)nn1)=C\CC[C@@]1(C)O[C@@H]21 | -61.3% (active) | -65.2% (active) | 68.3% | 55.7% | 36.5% | -79% (active) | -64.2% (active) | 26% | -77.5% (active) | -70.5% (active)
12 | COc1cc2nccc(Oc3ccc(NC(=O)Nc4cc(C)on4)c(Cl)c3)c2cc1OC | 28.8% | 23.1% | 32.9% | 18.4% | 14.5% | -55.9% (active) | 11.1% | 4.95% (active) | 16.1% | -25.4% (active)
13 | NC[C@@](O)(c1ccc(Cl)cc1)c1ccc(-c2cn[nH]c2)cc1 | 27.4% | 43.9% | 10.3% | 15.2% | 23.1% | -1.15% (active) | 17.7% | 18.3% | 6.12% (active) | -22.8% (active)
14 | Cn1c(Nc2ccc(C(F)(F)F)cc2)nc2cc(Oc3ccnc(-c4ncc(C(F)(F)F)[nH]4)c3)ccc21 | 48.8% | 64.5% | 30.8% | 60% | 59.2% | 67% | 40.5% | 40.1% | 89.4% | 22.9%
15 | CC[C@@H]1C(=O)N(C)c2cnc(Nc3ccc(C(=O)NC4CCN(C)CC4)cc3OC)nc2N1C1CCCC1 | 8.04% (active) | 52.6% | 24.9% | -20.1% (active) | 8.51% (active) | 7.59% (active) | -14.4% (active) | 3.29% (active) | 8.26% (active) | -54% (active)
16 | Cc1cc(C(=O)NOCCO)c(Nc2ccc(I)cc2F)n(C)c1=O | 25.9% | 71.2% | 19.8% | 38.9% | 66.6% | -21.5% (active) | 55% | 32.8% | 71.3% | 4.04% (active)
17 | Cc1cc2c(-c3nc4ccccn4c3Nc3cccc4ccccc34)c(O)c(O)cc2c(O)c1-c1c(C)cc2c(-c3nc4ccccn4c3Nc3cccc4ccccc34)c(O)c(O)cc2c1O | 12.4% | 46.6% | 59.4% | 37.9% | 3.9% (active) | 9.86% (active) | 32% | 16.1% | 68% | 28%
18 | CCN(CCN(C)C)C(=O)CNCc1cc(C(N)=O)ccn1 | 101% | 89.1% | 106% | 87% | 108% | 87.2% | 78.1% | 72.4% | 103% | 108%
19 | Cc1ccc(NC(=O)Nc2ccc(Nc3ncnc4sc5c(c34)CCOC5)cc2)cc1Cl | 99.9% | 94.9% | 103% | 74.6% | 108% | 91.6% | 60.9% | 85.8% | 110% | 102%
20 | CC/C(=C(/c1ccc(Cl)cc1)c1ccc(OCCN2CCCCC2)cc1)c1ccc(Cl)cc1 | 61.9% | 84.5% | 93.1% | 86.8% | 79.7% | 85.2% | 65.3% | 73% | 76.7% | 70.4%
21 | Cc1ccc(N)cc1CN1C(=O)c2ccccc2C1=O | 105% | 93.1% | 104% | 97.1% | 105% | 86.9% | 58.5% | 105% | 98.5% | 105%
22 | COc1cc(NCCCN)c2ncccc2c1 | 70.8% | 92.7% | 82.9% | 79.4% | 74% | 50.7% | 84% | 95.9% | 95.7% | 91.8%
23 | COc1ccc(Cc2cc(-c3ccccc3C)n[nH]c2=O)cc1 | 98.6% | 87.3% | 129% | 97.8% | 105% | 22.7% | 105% | 99.9% | 105% | 100%
24 | O=C(O)c1ccc(Nc2ncc3c(n2)-c2ccc(Cl)cc2C(c2c(F)cccc2F)=NC3)cc1 | 64.9% | 51.7% | 89% | 37.7% | 39.5% | 54.4% | 29.9% | 30% | 63% | 2.8% (active)
25 | Cc1ccc(-n2nc(C(C)(C)C)cc2NC(=O)NCc2cc(F)ccc2Oc2ccc3c(cnn3CCO)c2)cc1 | 20.8% | 21.1% | 21.6% | 26.1% | 25.8% | 19.5% | 4.27% (active) | 19.4% | 29.1% | -13% (active)
26 | COc1cc2c(cc1O)c(=O)n(CCN(C)C)c1c3cc4c(cc3ncc21)OCO4 | -19.1% (active) | -48.7% (active) | -5.9% (active) | -4.35% (active) | -14.8% (active) | -16.6% (active) | -37% (active) | -56% (active) | -54.5% (active) | 45.9%
